Screening results deposited in PubChem by National Center for Advancing Translational Sciences (NCATS).
Most compounds without a hit are left out; they make up all but 3.7% or so of the library.
Nrf2 ARE act: qHTS of Nrf2 Activators; 410,000 tested, 0.31% active; AREc32 ARE-luciferase reporter (MCF7-derived line), luminescence, 24 h; Potency, µM (doses to about 46.1 µM), usual class: activators; AID 624171, 2012; also: nearly all actives have a fitted effect of over 65% in size
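AREc32 cells carrying an ARE-driven firefly luciferase, 1000 cells/well in OPTI-MEM with 5% FBS, dosed after overnight attachment and incubated 24 hr at 37 deg C. Steady-Glo luminescence read after 30 min at RT.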
miR-21 act: qHTS Assay for Modulators of miRNAs and/orActivators of miR-21 | HeLa miR-21 FLuc reporter, luciferase, 48 h | AID 2288, 2010 | Potency, µM (doses to about 38.3 µM), hits mostly activators | 340,000 tested, under 10 active;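 also: miR-21 action dims this reporter so a rising signal means less miR-21 action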
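Luminescence from a firefly luciferase reporter carrying a miR-21 binding site downstream, stably expressed under a CMV promoter in HeLa cells that make miR-21 endogenously, reports miRNA modulation after 48 h compound exposure up to approximately 40uM final.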
A549 viability: Nrf2 qHTS screen for inhibitors: counterscreen for cytotoxicity. A549 ARE-Fluc cells, CellTiter-Fluor viability, 18-24 h. AID 504648, 2011. 390,000 tested, 0.16% active. Potency, µM (series often up to 46 µM), most hits filed as inhibitors
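A549 ARE-Fluc cells in 5% FBS OPTI-MEM, 5000 cells/well, rested 2 h then exposed to compounds in concentration-response for 18-24 h at 37 °C. Viability by CellTiter-Fluor fluorescence (Ex 405/Em 525) after 30 min; luciferase luminescence (BugLite, 15 min, RT) read afterwards.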
TCR act: Activators of T cell receptors: qHTS campaign; Potency, µM (doses to about 9.22 µM), usual class: activators; 330,000 tested, under 10 active; primary human leukocytes, anti-CD3, IL-2 HTRF, 48 h
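Activity was scored as IL-2 release from primary human leukocytes given only a TCR signal (a-CD3 beads) plus compound for 48 hr. Detection used a two-antibody HTRF format read at 665nm.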
ClpP mod: qHTS Assay for Activators of ClpP; 340,000 tested, 1.9% active; Potency, µM (highest dose often 57.5 µM); ATP-dependent Clp protease proteolytic subunit (Bacillus subtilis (strain 168)), P80244; purified B. subtilis ClpP, FRET peptide cleavage, 20 min; active = well fitted falling curve with a large enough effect; inconclusive = small, poorly fitted or top-dose-only effect; inactive = no such curve, though single readings can be large or run the other way; also: the source files actives as falling curves though it sought activators and does not explain the sign; nearly all actives have a fitted effect of over 65% in size
Target sequence (P80244 whole entry, looked up): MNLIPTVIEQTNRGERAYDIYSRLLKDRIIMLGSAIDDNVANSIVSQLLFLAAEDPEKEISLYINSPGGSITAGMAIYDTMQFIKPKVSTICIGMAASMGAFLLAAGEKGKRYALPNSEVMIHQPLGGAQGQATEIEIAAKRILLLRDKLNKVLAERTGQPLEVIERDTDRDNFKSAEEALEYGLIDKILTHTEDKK
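FRET quenching reversal measured ClpP activation: 10 microg/mL B. subtilis ClpP at pH 8 with the FRET-FV decapeptide, read at 430 nm after 320 nm excitation. The 20-min minus 0-min signal was scaled between DMSO/no-enzyme wells and ADEP (5.8 microM final).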
Nrf2 block: Nrf2 qHTS screen for inhibitors. A549 ARE-Fluc reporter, luciferase luminescence, 18-24 h. Potency, µM (highest dose often 46 µM), usual class: inhibitors. 360,000 tested, 2.1% active; also: nearly all actives have a fitted effect of over 60% in size
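Quantitative HTS in A549 cells stably bearing an antioxidant response element-firefly luciferase construct. Inhibition of Nrf2-driven transcription was scored by luminescence after 18-24 h of compound exposure at 37 °C.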
Numbers stand for hits; – = inactive; ? = inconclusive; · = not tested or not shown. Unless noted, calls follow the shape of the dose curve; as a rule, active = well fitted curve in the direction sought with a large enough effect; inconclusive = small, poorly fitted or top-dose-only effect, or another doubt; inactive = no such curve, though single readings can be large; an effect the other way counts as inactive or inconclusive.

SMILES | Nrf2 ARE act | miR-21 act | A549 viability | TCR act | ClpP mod | Nrf2 block
FC(F)(F)c1nc(N2CCN(c3ccccc3)CC2)nc2c1CCCCC2 | – | – | – | – | ? | –
c1ccc2c(CN3CCCCCCC3)c[nH]c2c1 | ? | – | – | – | 28µM | –
CCS(=O)(=O)Nc1ccc(C2=NN(C(=O)c3ccco3)C(c3ccc(Cl)o3)C2)cc1 (stereo not given) | – | · | – | – | – | ?
CCOP(=O)(CCP(=O)(OCC)OCC)OCC.C[CH2][Sn]([Cl])([Cl])[CH2]C | – | · | 16µM | – | – | ?
Cc1ccc(N/N=C/C=C/c2ccco2)cc1 | ? | · | – | – | 13µM | –
O=C(/C=C/c1ccccc1)c1c(O)n(CCc2ccccc2)c(=O)[nH]c1=O | 8.9µM | – | ? | – | – | –
Cc1ccccc1NC(=NCCCN1CC1)Nc1ccccc1C | – | · | 13µM | – | – | –
Cc1ccc(S(=O)(=O)N(C)C[C@H]2Oc3c(NC(=O)Nc4cccc5ccccc45)cccc3C(=O)N([C@@H](C)CO)C[C@@H]2C)cc1 | – | · | – | – | – | ?
Cc1ccnc(SCc2nc3ccccc3s2)n1 | 13µM | – | – | – | – | ·
O=C(Nc1ccc2ccccc2c1)c1nn(C23CC4CC(CC(C4)C2)C3)cc1Br | – | – | – | – | 20µM | –
N=c1c2c(n(Cc3ccc(Cl)cc3Cl)c3c1CCC3)CCCC2 | – | ? | ? | – | – | 13µM
Cc1ccccc1C1CC(=O)Nc2ccc3ccccc3c21 (stereo not given) | – | ? | – | · | – | –
CCOP(=O)(OCC)c1ccc(OP(=O)(c2cccc([N+](=O)[O-])c2)c2cccc([N+](=O)[O-])c2)cc1 | – | – | – | – | 35µM | –
Fc1ccc(N2CCN(c3ncnc4c3nc3n4CCCCC3)CC2)cc1 | – | – | – | · | – | 8.2µM
CC(C)Oc1ccc(C(=O)Nc2ccc3c(c2)CCCN3C(=O)c2cccs2)cc1 | – | ? | – | · | – | ·
O=C(CNC(=O)c1cccc(S(=O)(=O)N2CCc3ccccc32)c1)Nc1ccccc1Br | – | · | – | – | – | ?
CCN(CC)c1ccc(C=NN2CCCCCC2)cc1 | – | · | – | – | · | ?
COc1ccc(CN2CCN(c3ncnc4sc5c(c34)CCCC5)CC2)cc1F | – | – | – | · | – | 10µM
c1ccc(N2CCN(c3ncnc4c3nc3n4CCCCC3)CC2)cc1 | – | ? | – | · | – | 23µM
CCN(CC)C(=O)c1ccc(NC(=O)Cn2nc(-c3ccc(C)cc3)c3ccccc3c2=O)cc1 | – | – | – | · | – | –
CN(C)c1ccc([N+](=O)[O-])c([N+](=O)[O-])c1 | 11µM | · | ? | – | · | –
Cc1nn(Cc2ccc(Cl)cc2Cl)c(Cl)c1C(=O)O | – | – | – | – | – | –
O=[N+]([O-])c1ccc(-c2ccc(C=Nc3cccc4ccccc34)o2)cc1 | – | – | – | – | 18µM | –
N#CC(C#N)=NNc1ccc(-n2ccc(C(F)(F)F)n2)cc1 | – | ? | ? | – | · | 16µM
O=C(NCc1ccccc1)c1cccc(Nc2nc3ccccc3n3nnnc23)c1 | – | – | – | · | ? | –
SMILES | Nrf2 ARE act | miR-21 act | A549 viability | TCR act | ClpP mod | Nrf2 block
COc1ccc2[nH]cc(CCN=C(NC(=O)c3ccccc3OC)Nc3nc(C)cc(C)n3)c2c1 | – | ? | – | · | – | ?
O=[N+]([O-])c1c2ccccc2cc2ccccc12 | – | · | – | – | – | –
O=C(Nc1ccc(Br)cc1)c1ccc(Cl)c(S(=O)(=O)N2CCCCCC2)c1 | – | – | – | · | – | ·
O=C(c1cc2c(s1)-c1ccccc1OC2)N1CCC2(CC1)OCCO2 | – | – | – | · | 28µM | ?
COC(=O)C1=C(c2ccc(F)cc2OCc2ccccc2)C[C@@H]2CC[C@H]1N2C(=O)NCc1ccc(OC)cc1 | – | · | – | – | – | ?
CC(=O)c1cn(Cc2ccccc2F)c2ccccc12 | – | – | – | – | – | 5.8µM
COc1cc2nc(N3CCCN(C)CC3)nc(N(C)C3CCN(C)CC3)c2cc1OC | · | · | · | · | – | ·
COC(=O)C1=C(c2ccc(F)cc2OCc2ccccc2)C[C@@H]2CC[C@H]1N2C(=O)NCCc1ccc(F)cc1 | – | · | ? | – | – | 18µM
Cc1cnc(NC(=O)CN2CCCCC2)s1 | – | – | – | · | 14µM | –
Cc1cc(/C=C/c2cccc3sc(C)[n+](CCCCI)c23)ccc1N(CCCl)CCCl | · | · | · | · | – | ·
Cc1cc(C)cc(OCC(=O)Nc2ccc(-c3nc4ccccc4s3)cc2)c1 | – | – | – | · | – | –
N#CC(C#N)=NNc1ccc([N+](=O)[O-])cc1 | – | – | 21µM | – | · | –
O=C(/C=C/c1ccc2c(c1)OCO2)c1c(O)n(CCc2ccccc2)c(=O)[nH]c1=O | ? | – | ? | – | · | ?
O=C(Nc1ccc(Br)cc1)c1cccc(S(=O)(=O)N2CCc3ccccc32)c1 | – | ? | – | · | – | 16µM
CCOP(=O)(OCC)OCC | – | · | – | – | – | –
COc1ccc2c(c1)c(CC(=O)Nc1c(C)cccc1C)c(C)n2C(=O)c1ccc(Cl)cc1 | – | – | – | · | – | 23µM
CC(O)C1C=CC=CC(=O)OC2CC3OC4C5OC5(C)CCC4(COC(=O)C4OC4(C)C(O)CO1)C2(C)C31CO1 (stereo not given) | – | · | · | – | – | 0.23µM
CN1C(=O)C(=Cc2ccc(OCC(=O)Nc3ccccc3)cc2)C(=O)N(C)C1=O | – | – | – | – | 16µM | –
On1ccccc1=S | – | · | – | – | ? | ?
CCN(CC)C(=O)c1ccc(NC(=O)CCn2nc(-c3ccc(C)cc3)c3ccccc3c2=O)cc1 | – | – | – | · | – | 18µM
CCOc1ccc(-c2cc(C(=O)N3CCN(S(=O)(=O)c4cc(Cl)ccc4OC)CC3)[nH]n2)cc1 | – | – | – | · | – | ?
CCN1CCN(c2nc3ccccc3s2)CC1 | – | – | – | – | – | –
COc1ccc(C2C=C(c3ccccc3)Nc3nc(NC(=O)/C=C/c4ccccc4Cl)nn32)cc1 (stereo not given) | ? | – | – | · | – | –
CCn1c(C)c(C(=O)NCCc2ccccc2)c2cc(OC)ccc21 | – | – | – | – | – | –
CCCCCCOC(=O)c1ccccc1N | – | – | – | – | 22µM | –
COc1cc([C@@H]2c3cc4c(cc3[C@H](O)[C@H]3COC(=O)[C@@H]23)OCO4)cc(OC)c1OC | · | · | – | · | – | ?
Cc1nn2c(=O)cc(N3CCNCC3)nc2s1 | · | · | – | · | · | –
